# TDP1 cell noCPT: qHTS for Inhibitors of human tyrosyl-DNA phosphodiesterase 1 (TDP1): qHTS in cells in absence of CPT. DT40 Tdp1-/- hTDP1 cells, no CPT, ATP luminescence, 48 h. AID 686978, 2013. 15% of 420,000 active. Potency, µM (top dose mostly 46.2 µM), without a hit: at the highest dose activity change, negative = growth inhibition, usual class: inhibitors; further: nearly all actives have a fitted effect of over 55% in size
#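 Chicken DT40 Tdp1-/- cells complemented with human TDP1, screened without camptothecin (DMSO vehicle only), 400 cells/well. Compounds pin-transferred, cells incubated at 37 °C for at least 48 hr. Growth read as ATP-dependent luminescence (CellTiter-Glo, 30 min at RT).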
# TDP1 cell CPT: qHTS for Inhibitors of human tyrosyl-DNA phosphodiesterase 1 (TDP1): qHTS in cells in presence of CPT; chicken DT40 Tdp1-/-;hTDP1 cells + 20 nM CPT, ATP luminescence, 48 h; Potency, µM (top dose mostly 46.2 µM), inactives show top-dose activity change, negative = growth inhibition, most hits filed as inhibitors; 12% of 420,000 active; further: nearly all actives have a fitted effect of over 55% in size
#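 Chicken DT40 Tdp1-/- cells stably complemented with human TDP1 were seeded at 400 cells/well in medium containing 20 nM camptothecin, exposed to pin-transferred compounds, and grown at 37 °C for at least 48 hr. Viability was read as ATP luminescence.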
# ALOX12 inh: Primary qHTS assay for inhibitors of human arachidonate 12S-lipoxygenase (ALOX12): Round 2; purified 12hLO, xylenol orange hydroperoxide absorbance; Potency, µM (highest dose often 108 µM), inactives show at the highest dose activity change, negative = inhibition, usual class: inhibitors; 1.1% of 580,000 active; AID 1671190, 2021
#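 Hydroperoxide product was detected by ferrous iron/xylenol orange as the 573 to 405 nm absorbance ratio. Arachidonic acid at 40 uM (final) was turned over for 30 min at room temperature by 150 nM human 12hLO, pH 7.0 Hepes buffer, after 15 min compound preincubation.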
# RORgamma inh: qHTS for inhibitors of ROR gamma transcriptional activity; AID 2551, 2010; Potency, µM (titrated, usually from 53.6 µM), for inactives: at the highest dose activity change, negative = inhibition, most hits filed as inhibitors; Drosophila S2 Gal4-RORgamma UAS-luciferase reporter, 20 h; 5.4% of 310,000 active; further: nearly all actives have a fitted effect of over 60% in size
# Target sequence (P51450 whole entry, looked up, the tested form may be a part): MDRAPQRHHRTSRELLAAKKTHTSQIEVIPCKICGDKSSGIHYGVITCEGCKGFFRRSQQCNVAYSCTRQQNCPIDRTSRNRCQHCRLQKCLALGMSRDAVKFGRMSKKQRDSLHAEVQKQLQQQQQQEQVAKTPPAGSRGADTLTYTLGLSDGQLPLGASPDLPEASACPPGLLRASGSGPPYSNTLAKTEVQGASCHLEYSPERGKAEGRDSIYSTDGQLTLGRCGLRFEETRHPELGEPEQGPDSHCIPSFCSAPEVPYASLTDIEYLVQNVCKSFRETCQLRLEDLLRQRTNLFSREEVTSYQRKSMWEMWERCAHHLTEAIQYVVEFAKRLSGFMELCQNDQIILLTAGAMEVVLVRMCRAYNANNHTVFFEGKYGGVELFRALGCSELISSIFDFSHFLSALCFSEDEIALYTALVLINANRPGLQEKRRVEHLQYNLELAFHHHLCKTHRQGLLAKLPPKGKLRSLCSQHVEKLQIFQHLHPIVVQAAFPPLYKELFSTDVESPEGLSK
#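 ROR gamma transcriptional activity was tracked as Gal4-UAS luciferase output in stably transfected Drosophila Schneider cells, with compound added 1 hr before 700 uM copper sulfate induction and a 20 hr ambient-temperature incubation.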
# ELG1 repair inh: qHTS screen for small molecules that inhibit ELG1-dependent DNA repair in human embryonic kidney (HEK293T) cells expressing luciferase-tagged ELG1 | HEK293T ELG1-luciferase reporter, luminescence, 16 h; DNA damage induced by 5-fluorouridine | Potency, µM (highest dose often 46.1 µM), inactives show at the top dose activity change, negative = inhibition, actives largely listed as inhibitors | 2.3% of 330,000 active | AID 504467, 2011; further: nearly all actives have a fitted effect of over 55% in size
#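 Reporter activity after DNA damage by 5-fluorouridine is monitored. Compound-treated cells incubate 16 hr at 37 °C, then ONE-Glo is added for 30 min before luminescence reading.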
# VP16 counter: VP16 counterscreen qHTS for inhibitors of ROR gamma transcriptional activity; Drosophila S2 Gal4-VP16 UAS-luciferase, luminescence, 20 h; Potency, µM (top dose mostly 53.6 µM), inactives show at the highest dose activity, negative = inhibition, actives largely listed as inhibitors; 3.5% of 310,000 active;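 further: Gal4-VP16 expression switched on by copper sulfate through the metallothionein promoter; nearly all actives have a fitted effect of over 50% in size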
# The depositor's hits bear a star; ? = inconclusive; · = not tested or not shown; ! = a repeat was not active; [ ] = dose if it differs, or a comment. An excerpt weighted towards active compounds, which were near 15% of everything screened. The call rests on the fitted dose curve; in most records, active means well fitted curve in the direction sought with a large enough effect; inconclusive means small, poorly fitted or top-dose-only effect, or another doubt; inactive means no such curve, though single readings can be large; an effect the other way counts as inactive or inconclusive. On the % scale 0 is the no-effect control and ±100 the full control effect; potency means the concentration at half of the fitted maximal effect.
SMILES,TDP1 cell noCPT,TDP1 cell CPT,ALOX12 inh,RORgamma inh,ELG1 repair inh,VP16 counter
CCc1c(-c2ccccc2)nc2ccccc2c1C(=O)NC(C)c1ccccc1 (centres undefined),23µM*,?,-26%,·,·,·
COCCn1c(C)cc(C(=O)CSc2nc3ccccc3c(=O)[nH]2)c1C,15µM*,16µM*,-23%,111%,?,-13%
Cc1cccc(CSCC(=O)N2CCCC2)c1,·,·,1%,·,·,·
O=C(c1ccoc1)N1CCC2(CC1)CC(N(C(=O)c1ccccc1)C1CC1)CCO2 (centres undefined),·,·,5%,·,·,·
C=CCn1c(=O)c2c(nc(-n3nc(C)c(C)c3C)n2CC)n(C)c1=O,·,·,6%,·,·,·
ONC(=NCc1ccccc1)c1ccccc1,-15%,-3%,0%,·,·,·
COc1ccc(S(=O)(=O)N(C)C[C@H]2OCCCC[C@H](C)Oc3ccc(NC(=O)Nc4ccc(F)cc4)cc3C(=O)N([C@H](C)CO)C[C@H]2C)cc1,-11%,?,-3%,·,·,·
O=C1c2ccccc2NC(c2cccc([N+](=O)[O-])c2)N1O (centres undefined),?,21µM*,?,?,?,-1%
CCn1c(=O)cc(SCC(=O)Nc2ccc(C)cn2)c2ccccc21,29µM*,?,-1%,-2%,?,26%
Cn1nnnc1Sc1ncnc2scc(-c3ccc(-c4ccccc4)cc3)c12,·,·,-1%,·,?,·
Cc1ccc(CNC(=O)c2cccc(C3CCCN(C(=O)Nc4ccccc4)C3)c2)o1 (centres undefined),·,·,4%,·,·,·
COCCc1noc([C@@H]2CN(Cc3cccc(OC)n3)C[C@H]2CO)n1,·,·,86%,·,·,·
Cc1csc(NC(=O)[C@@H]2CCC[C@@H](NCc3cccnc3)CN(C)C(=O)C2)n1,·,·,34%[176 µM],·,·,·
Cc1cccc(NC(=O)CCc2ncc(-c3ccc(F)cc3)o2)c1,·,·,-4%,·,·,·
CS(=O)(=O)Nc1ccccc1C(=O)NCCSc1ccc(Cl)cc1,?,?,-6%,331%,?,10%
CCCCCCCOc1ccc(OC(=O)c2ccncc2)cc1,10µM*,9.2µM*,1%,1%,6%,-5%
COc1cccc(/C=C2/CN(C)CC3=C2OC(N)=C(C#N)C3c2cccc(OC)c2)c1 (centres undefined),16µM*,18µM*,?,31%,?,-2%
CCOC(=O)C1(CCOc2ccccc2)CCN(Cc2cnc(C)s2)CC1,21µM*,?,2%,-3%,-12%,-10%
N#Cc1ccc(-c2nc3ccc(Br)cc3c(=O)n2O)cc1,?,?,3%,-39%,9.2µM*,-2%
Cc1cc(C(=O)COC(=O)c2ccccc2NCCO)c(C)n1CC1CCCO1 (centres undefined),15µM*,?,-13%,0.79µM*,?,1.6µM*
Cc1occc1C(=O)NNC(=S)NC(=O)COc1ccc(Cl)cc1Cl,18µM*,?,?,16µM*,?,?
CCN(CC)CCN1CCn2c3c(c4cc(C)ccc42)CCCC31 (centres undefined),23µM*,?,-16%,-14%,11%,-5%
Cc1onc(-c2c(F)cccc2Cl)c1C(=O)N1CCN(c2ncc(Br)cn2)CC1,?,-27%,0%,-4%,13µM*,-12%
CNC(=O)[C@@H]1CN(C(=O)c2cc(C)on2)C[C@H]1COC,·,·,22%,·,·,·
CCc1ccccc1NC(=O)N1CCOc2ccccc21,-45%,?,?,·,·,·
SMILES,TDP1 cell noCPT,TDP1 cell CPT,ALOX12 inh,RORgamma inh,ELG1 repair inh,VP16 counter
Cc1ccc(-n2ncc3c(=O)n(CC(=O)NCc4ccco4)cnc32)cc1C,6.5µM*,10µM*,-6%,-37%,-3%,-2%
COc1ccc(Nc2nc3ccccc3s2)cc1,4%,-8%,-1%,?,?,2%
Cc1ccc(-n2ccnc(SCC(=O)NCCc3ccccc3)c2=O)cc1F,15µM*,?,?,·,0%,·
CC(C)(C)OC(=O)[C@H](Cc1ccccc1)NC(=O)c1[nH]cnc1C(=O)Nc1ccccc1F,15µM*,18µM*,-1%,·,·,·
COc1ccccc1CNC(=O)c1ccc2c(c1)N(Cc1ccc(C)cc1)CCS2,?,16µM*,-11%,·,·,·
COc1ccc(S(=O)(=O)N2CCN(c3ccc4nnc(-c5ccc(F)cc5)n4n3)CC2)cc1,15µM*,12µM*,?,1%,18µM*,-15%
Cn1cnnc1CC1CCN(C(=O)c2cccs2)CC1,·,·,41%,·,·,·
CCC(C(=O)NCc1cccc(C)c1)n1nc(C)c2c(C)n(-c3ccccc3)nc2c1=O (centres undefined),?,?,-6%,-14%,-16%,-3%
CC(C)=CCc1c2c(c3occ(-c4ccc(O)c(O)c4)c(=O)c3c1O)C=CC(C)(C)O2,1.5µM*,1.3µM*,40µM*!,?,·,?
Cc1cc(C(=O)COC(=O)c2ccccc2O)c(C)n1CC1CCCO1 (centres undefined),-25%,?,-11%,·,?,·
C/C(=N\NC(=O)CSCc1ccc([N+](=O)[O-])cc1)c1cccc(Br)c1,18µM*,10µM*,-18%,36%,?,?
